Measured values: ChEMBL document CHEMBL4513216, “Probing the Open Global Health Chemical Diversity Library for Multistage-Active Starting Points for Next-Generation Antimalarials” (ACS Infect Dis, 2020)
In all, about 68,000 compounds went through this assay and about 2,700 (4%) showed an effect of 50% or more. Shown is part of a subset that was picked to be rich in strong results.

system: Plasmodium berghei; assay: Screen against P. berghei liver stage (PbLuc), transformed with Luciferase, at 2uM; assay type: functional, HepG2; details: tested at 2 uM

First: O=C(NCc1cccnc1N1CCCCC1)c1ccc2[nH]nnc2c1
Second: O=C(NCc1cccnc1N1CCCC(O)C1)c1ccc2[nH]nnc2c1 (stereo unspecified)
The INHIBITION of the first is higher: 54.47% for the first, 33.13% for the second.

Going from `O=C(NCc1cccnc1N1CCCCC1)c1ccc2cc[nH]c2c1` to `Cc1[nH]c2ccccc2c1-c1ccnc(NCCN2CCCCC2)n1`, the INHIBITION falls from 15.75% to -2.21%.

Compared with `O=C1NC[C@@]2(C(=O)O)CN(Cc3cccc(CN4CCOCC4)c3)C[C@@H]12`, `O=C1NC[C@@]2(C(=O)O)CN(Cc3cccc(OC4CCCC4)c3)C[C@@H]12` is higher in INHIBITION: 34.46% for the first, 62% for the second.

Compared with `O=C1NC[C@@]2(C(=O)O)CN(Cc3cccc(Oc4ccccc4)c3)C[C@@H]12`, `COc1cccc(-c2noc(C3CCN(Cc4ccncc4)C3)n2)c1` (stereo unspecified) is lower in INHIBITION: 24.55% for the first, -22.79% for the second.

Going from `Cc1cc(C(C)(O)CNC(=O)C2(C)CCCC2)c(C)o1` (stereo unspecified) to `Cc1cc(C(C)(O)CNC(=O)OC(C)(C)C)c(C)o1` (stereo unspecified), the INHIBITION falls from 65.92% to 25.21%.

First: Cc1cc(C(C)(O)CNC(=O)c2ccc(Br)o2)c(C)o1 (stereo unspecified)
Second: Cc1ccc(C)c(NC(=O)c2coc(C)n2)c1
The INHIBITION of the first is lower: 27.32% for the first, 48.68% for the second.

Going from `COCC1CC2(CCN(Cc3ccc(OC)cc3)CC2)CN1C(C)C` (stereo unspecified) to `c1cc(CN2CCOCC3(CCN(CC4CCOCC4)CC3)C2)ccn1`, the INHIBITION rises from 2.07% to 26.76%.

First: CC1CCN(CCNC(=O)c2cncnc2C(C)C)CC1
Second: CC(C)C[C@H](Nc1nc(C2CCCC2)nc2c1cnn2C)C(N)=O
The INHIBITION of the first is lower: 25.35% for the first, 52.38% for the second.

Compared with `CCC1=NOC(CNCc2cnc(-c3ccccc3C)s2)C1` (stereo unspecified), `Cc1cnc(CNCc2cnc(-c3ccccc3C)s2)cn1` is higher in INHIBITION: -31.79% for the first, 58.53% for the second.

Going from `Cc1ccccc1-c1ncc(CNCc2csc(C(C)C)n2)s1` to `CCn1cncc1CNc1ccc(-c2nc(CC(C)C)no2)cn1`, the INHIBITION rises from -17.01% to -15.11%.

Compared with `COCCN1C=NC2(CCC(C(=O)Nc3ccc(C)cc3)CC2)C1=O` (stereo unspecified), `CCC(NC(=O)C1CCN(S(C)(=O)=O)CC1)c1ccc(OC)cc1` (stereo unspecified) is higher in INHIBITION: -76.06% for the first, 19.7% for the second.

Going from `COc1cccc(-c2noc(C3CCN(Cc4ccccc4C)C3)n2)c1` (stereo unspecified) to `COc1cccc(-c2noc(C3CCN(Cc4ccc(C)cc4)C3)n2)c1` (stereo unspecified), the INHIBITION rises from 3.97% to 58.96%.

Compared with `Cc1cccc(CN2CCC3(CC2)CN(c2cnn(C)c2)C(=O)CO3)n1`, `O=C1COC2(CCN(Cc3cccnc3)CC2)CN1` is higher in INHIBITION: -29.81% for the first, 11.87% for the second.

Compared with `Cc1cc(NC(=O)C(C#N)Cc2cnn(C)c2C)no1` (stereo unspecified), `CCOC(=O)CC(C)Nc1nc(C(C)(C)C)nc2c1cnn2C` (stereo unspecified) is lower in INHIBITION: -11.32% for the first, -70.6% for the second.

First: CN1CCCC1CCn1ccnc1-c1nc(-c2ccccc2)no1 (stereo unspecified)
Second: Cc1cc(C(=O)N2CCC(c3nccn3Cc3ccncc3)CC2)no1
The INHIBITION of the first is lower: 17.37% for the first, 17.75% for the second.

First: O=c1c(S(=O)(=O)N2CCCC2)cccn1Cc1ccccc1Cl
Second: O=c1c(S(=O)(=O)N2CCCCC2)cccn1Cc1ccccc1Cl
The INHIBITION of the first is higher: 52.89% for the first, -10.16% for the second.

Going from `O=c1c(S(=O)(=O)N2CCCC2)cccn1Cc1ccc(F)cc1Cl` to `O=C(CCn1ccccc1=O)N1CCCC(COc2ccc(F)cc2)C1` (stereo unspecified), the INHIBITION rises from 0.78% to 8.25%.

Going from `O=C(NCc1cccc(F)c1)NCC(O)c1cccc(F)c1` (stereo unspecified) to `CC(C)C(=O)NCc1ccccc1NS(=O)(=O)c1ccccc1`, the INHIBITION rises from -70.27% to -1.56%.

Going from `COCc1ccc(C(=O)NS(=O)(=O)c2ccc3c(c2)CCC(=O)N3)cc1` to `COCC(C)Nc1ccc(-c2nc(Cc3ccc(F)cc3)no2)cn1` (stereo unspecified), the INHIBITION rises from 24.36% to 31.51%.

First: COc1cccc(-c2noc3c2CN(c2ncnc4c2CCC4)CC3)c1
Second: COc1cccc(-c2noc3c2CN(c2nc(C)ncc2C)CC3)c1
The INHIBITION of the first is higher: 62.51% for the first, 36.28% for the second.

First: COCc1cc(N2CCc3onc(-c4cccc(OC)c4)c3C2)ncn1
Second: COc1ccc(Cc2noc(-c3ccc(NC(C)CO)nc3)n2)cc1 (stereo unspecified)
The INHIBITION of the first is lower: 5.28% for the first, 43.44% for the second.

Going from `CC[C@@H](C)[C@@H](N)C(=O)Nc1cccc(-c2cnc(NCCO)nc2)c1` to `CCC(C)Oc1cc(C(=O)Nc2nccs2)ccn1` (stereo unspecified), the INHIBITION rises from -35.83% to 41.05%.

Compared with `CC(C)CCS(=O)(=O)N1CCCC(c2nncn2C(C)C)C1` (stereo unspecified), `CC(C)n1cnnc1C1CCCN(S(=O)(=O)CCCF)C1` (stereo unspecified) is higher in INHIBITION: -108.93% for the first, -33.29% for the second.

First: CC(C)n1cnnc1C1CCCN(S(=O)(=O)CC2CCCC2)C1 (stereo unspecified)
Second: O=C(NC1CCCC1)[C@@H]1C[C@@H]2CCN(Cc3ccoc3)C[C@H]2O1
The INHIBITION of the first is higher: 60.42% for the first, 3.18% for the second.

Compared with `Cc1nc(CN2CCC3(C2)CN(C(=O)c2conc2C)C3)cs1`, `CN(C)C(=O)CO[C@H]1CO[C@@]2(CCN(Cc3ccsc3)C2)C1` is lower in INHIBITION: 3.95% for the first, -9.99% for the second.

Compared with `CC(C)Cc1noc(-c2ccc(NCc3noc(C(C)C)n3)nc2)n1`, `CCC(O)CNc1ccc(-c2nc(CC(C)C)no2)cn1` (stereo unspecified) is higher in INHIBITION: 42.17% for the first, 69.71% for the second.

First: CC(CO)Nc1ccc(-c2nc(Cc3ccc(F)cc3)no2)cn1 (stereo unspecified)
Second: Cc1nc(C)n(CC2CCCN2CCCOc2ccc(F)cc2)n1 (stereo unspecified)
The INHIBITION of the first is higher: 57.75% for the first, -8.1% for the second.

First: O=C(NC[C@H]1OC[C@@H](NC2CCC(F)(F)CC2)[C@@H]1O)N1CCOCC1
Second: O=C(NC1CC1)[C@H]1CN(Cc2ccc3c(c2)OCO3)C[C@H]2OCC[C@@H]12
The INHIBITION of the first is higher: 11.43% for the first, -0.18% for the second.

Compared with `CCC(C)Oc1cc(C(=O)Nc2nnc(C(C)C)[nH]2)ccn1` (stereo unspecified), `CCC(C)Oc1cc(C(=O)Nc2nc(C)ns2)ccn1` (stereo unspecified) is higher in INHIBITION: 38.67% for the first, 52.98% for the second.

First: c1cc(CN2C[C@@H]3OCCN(CCN4CCCC4)[C@@H]3C2)co1
Second: O=C1CC[C@H]2[C@H](CCN2C(=O)N2CCCC2)N1Cc1ccncc1
The INHIBITION of the first is higher: 2.87% for the first, -61.95% for the second.

Going from `Cc1nc(-c2cc(Cl)c3c(c2)CC(CN)O3)c[nH]1` (stereo unspecified) to `Cc1nc(-c2cc(F)c3c(c2)CC(CN)O3)c[nH]1` (stereo unspecified), the INHIBITION falls from 74.44% to 33.9%.

Going from `Cc1nc(-c2cc(Cl)cc3c2OC(CN)C3)c[nH]1` (stereo unspecified) to `CCC(C(=O)Nc1ccc2nc(C)oc2c1)N1CCCC1=O` (stereo unspecified), the INHIBITION falls from 26.74% to 14.06%.

Compared with `CN(CC(F)(F)F)C(=O)Cn1cc(NC(=O)C(C)(C)C)cn1`, `CN(C(=O)c1cccn1C)C1CCC(NC(=O)OC(C)(C)C)CC1` (stereo unspecified) is higher in INHIBITION: -48.48% for the first, 62.51% for the second.

Compared with `CNC(=O)c1cc(C)n(-c2cccc(OC)c2)c1C`, `COc1cccc(-n2c(C)cc(C(=O)NC(C)(C)C(N)=O)c2C)c1` is higher in INHIBITION: 31.7% for the first, 50.05% for the second.

Compared with `COc1cccc(-n2c(C)cc(C(=O)NCCCC(N)=O)c2C)c1`, `CC(=O)N1CCCN(C(C(=O)O)c2cccc(C)c2C)CC1` (stereo unspecified) is lower in INHIBITION: 30.29% for the first, -17.37% for the second.

First: CN(Cc1ccco1)C[C@H]1OC[C@@H]2CN(c3ncc(F)cn3)CC[C@@H]21
Second: Cc1ccc(NC2CCCN(C3Cc4ccccc4C3)C2)nn1 (stereo unspecified)
The INHIBITION of the first is higher: 17.89% for the first, 3.91% for the second.

Going from `Cc1cc(C(=O)NCc2c(C)nn(C)c2C)nc(N2CCOCC2)n1` to `Cc1cc(C(=O)NCc2c(C)nn(C)c2C)nc(N2CCCC2)n1`, the INHIBITION falls from -68.8% to -70.38%.

First: Cc1cc(C(=O)NCCc2c(C)nn(C)c2C)nc(N2CCCCC2)n1
Second: CCOC(=O)CC(C)Nc1nc(C2CCCC2)nc2c1cnn2C (stereo unspecified)
The INHIBITION of the first is lower: 52.82% for the first, 57.64% for the second.

Compared with `O=C(O)c1csc(S(=O)(=O)N2CCCc3cccc(OC(F)F)c32)c1`, `O=C(O)c1nnn(-c2ccc(C(F)(F)F)cc2)c1-c1ccncc1` is higher in INHIBITION: -58.31% for the first, -40.92% for the second.

Compared with `CN(C(=O)c1ccc[nH]1)C1CCC(NC(=O)OC(C)(C)C)CC1` (stereo unspecified), `CN(C(=O)c1ccco1)C1CCC(NC(=O)OC(C)(C)C)CC1` (stereo unspecified) is lower in INHIBITION: 48.21% for the first, 38.67% for the second.

Going from `c1cnc(N2CCC3(CCCN(Cc4ccncc4)C3)CC2)nc1` to `c1cncc(N2CCOCC3(CCCN(Cc4cccs4)C3)C2)c1` (stereo unspecified), the INHIBITION falls from 4.89% to -26.24%.

Going from `c1cncc(COCc2cncc3c2CCN(Cc2ccoc2)C3)c1` to `CCOCC1CN(C(=O)Cc2ccsc2)Cc2ccnn2C1` (stereo unspecified), the INHIBITION falls from 25.5% to 21.77%.

First: CC(C)[C@H](Nc1nc(C2CCCC2)nc2c1cnn2C)C(N)=O
Second: COC(=O)[C@@H](Nc1nc(C2CCCC2)nc2c1cnn2C)[C@@H](C)O
The INHIBITION of the first is lower: 23.16% for the first, 40.4% for the second.

Going from `COC(=O)[C@H](CSC)Nc1nc(C2CCCC2)nc2c1cnn2C` to `Cc1c(Cl)c(C(=O)N2CC(c3cccnc3)C2)nn1C`, the INHIBITION falls from 43.28% to 7.62%.

Going from `Cc1ccc2nc(C(=O)N3C[C@@H](C(=O)O)[C@H](c4cccnc4)C3)cn2c1` to `Cc1c(Cl)c(C(=O)N2C[C@@H](C(=O)O)[C@H](c3cccnc3)C2)nn1C`, the INHIBITION rises from 1.52% to 69.71%.

Going from `CNc1cc(C)nc(NC2CCCN(C3Cc4ccccc4C3)C2)n1` (stereo unspecified) to `CNc1nc(C)cc(NC2CCCN(C3Cc4ccccc4C3)C2)n1` (stereo unspecified), the INHIBITION rises from 8.26% to 58.03%.

Compared with `CC(C)COC1CC2(CCN(C(=O)Cc3ccccn3)CC2)C1`, `CC1CN(C(=O)c2cnn(-c3ccccn3)c2C(C)C)CC(C)(C)O1` (stereo unspecified) is higher in INHIBITION: -9.07% for the first, -4.15% for the second.

Compared with `CSCc1noc(Cn2ncn3cccc3c2=O)n1`, `CCc1c(C(=O)N2CCOC(C)(C)C2)cnn1-c1ccccn1` is higher in INHIBITION: 46.15% for the first, 61.63% for the second.

Compared with `CCc1c(C(=O)N2CC(C)OC(C)(C)C2)cnn1-c1ccccn1` (stereo unspecified), `OC(c1ccccn1)C1CCN(Cc2cc3n(n2)CCNC3)CC1` (stereo unspecified) is higher in INHIBITION: 24.23% for the first, 60% for the second.

Compared with `CCc1nc(CC(=O)N2CCC(C(=O)N3CCCC3)CC2)cs1`, `OC(c1ccccn1)C1CCN(Cc2cc3n(n2)CCCNC3)CC1` (stereo unspecified) is higher in INHIBITION: -30.23% for the first, -29.69% for the second.

Compound `c1ccc(C2CCCN(Cc3cc4n(n3)CCNC4)CC2)cc1` (stereo unspecified) has an INHIBITION of 9.57%.
